In the library only some 12% were active in any assay of this set; here they are far more common.
JMJD2A Tudor: blocks the human JMJD2A Tudor domain; O75164; AlphaScreen JMJD2A-Tudor / H3K4me3 peptide binding; Potency, µM (top dose mostly 114 µM), without a hit: at the highest dose activity change, negative = inhibition, actives largely listed as inhibitors; hit rate 4.4% among 390,000; also: % is scaled to controls: 0 for no effect and ±100 for the full control effect; nearly all actives have a fitted effect of over 50% in size
HP1b chromo inh: HP1-beta chromodomain-methylated histone interaction inhibition; P83916; AlphaScreen HP1-beta / biotin-H3K9me3 peptide binding; Potency, µM (top dose mostly 114 µM), inactives show top-dose activity change, negative = inhibition, hits mostly inhibitors; hit rate 0.56% among 390,000; also: nearly all actives have a fitted effect of over 70% in size
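Compound inhibition of the preformed complex between 50 nM HP1-beta and 50 nM biotinylated H3K9me3 peptide was read by AlphaScreen. Buffer was PBS pH 7.4 with 0.01% Tween-20. Incubations ran 30 min at room temperature, with 10 ug/mL donor/acceptor beads.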
G9a block: G9a (human) methyltransferase inhibition. Q96KQ7. G9a H3K9 monomethylation, AlphaScreen, 2 h. Potency, µM (series often up to 102 µM), for inactives: at the top dose activity, negative = inhibition, hits mostly inhibitors. hit rate 8.8% among 350,000; also: % is scaled to controls: 0 for no effect and ±100 for the full control effect; nearly all actives have a fitted effect of over 75% in size
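Chemiluminescent proximity detection of H3K9 monomethylation, read after 10 min bead incubation in the dark. Reaction: 20 nM G9a, 500 nM biotin-H3K9 peptide, 20 uM SAM cofactor, 2 h, room temperature, following 15 min enzyme-compound preincubation.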
PLK1 PBD inh: inhibitors of human PLK1 polo-box domain binding; P53350; Plk1 PBD binding of FITC phosphopeptide, fluorescence polarization; Potency, µM, for inactives: max response, negative = inhibition, actives largely listed as inhibitors; hit rate 2.8% among 360,000; AID 720504; also: series mostly up to about 57 µM; % is scaled to controls: 0 for no effect and ±100 for the full control effect; nearly all actives have a fitted effect of over 65% in size
Target sequence (P53350 whole entry, looked up, the tested form may be a part): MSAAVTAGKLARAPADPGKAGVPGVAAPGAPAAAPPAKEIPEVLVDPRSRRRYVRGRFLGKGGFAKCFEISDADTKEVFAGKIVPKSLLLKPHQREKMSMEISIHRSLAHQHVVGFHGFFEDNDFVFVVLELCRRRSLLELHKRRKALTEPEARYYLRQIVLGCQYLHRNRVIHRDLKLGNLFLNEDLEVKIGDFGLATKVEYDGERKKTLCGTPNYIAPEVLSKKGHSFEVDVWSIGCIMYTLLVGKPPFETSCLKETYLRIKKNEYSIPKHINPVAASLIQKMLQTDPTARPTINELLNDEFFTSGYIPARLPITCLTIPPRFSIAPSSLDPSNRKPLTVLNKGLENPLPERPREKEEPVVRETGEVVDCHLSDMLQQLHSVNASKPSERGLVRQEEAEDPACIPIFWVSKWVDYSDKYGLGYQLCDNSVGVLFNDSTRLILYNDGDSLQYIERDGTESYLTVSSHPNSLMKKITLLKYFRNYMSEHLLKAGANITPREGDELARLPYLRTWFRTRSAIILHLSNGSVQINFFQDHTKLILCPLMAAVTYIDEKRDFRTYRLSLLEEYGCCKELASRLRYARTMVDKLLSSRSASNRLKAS
BAZ2B inh: BAZ2B (human) inhibition; Q9UIF8; AID 504333; Potency, µM (series often up to 114 µM), without a hit: top-dose activity change, negative = inhibition, usual class: inhibitors; AlphaScreen BAZ2B-H3K14Ac peptide displacement; hit rate 4.4% among 360,000; also: % is scaled to controls: 0 for no effect and ±100 for the full control effect; nearly all actives have a fitted effect of over 60% in size
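AlphaScreen displacement of biotin-H3(5-23)K14Ac peptide (50 nM final) from BAZ2B (50 nM final) in PBS pH 7.4, 0.01% Tween-20; complex preformed 30 min RT, then compounds (top 110 uM) 30 min RT, beads 20 min dark.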
Sfp inh: Sfp phosphopantetheinyl transferase inhibition; hit rate 3.5% among 310,000; AID 1490; Potency, µM, for the others: largest response in the series, negative = inhibition, usual class: inhibitors; Q9F4F7; Biochemical Sfp PPTase activity, qHTS;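 also: the enzyme is Sfp with the accession as filed and its product quenches rhodamine fluorescence; 0% = enzyme reaction without inhibitor and -100% = no enzyme wells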
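Sfp 15 nM + cpd, 15 min RT; start w/ rhodamine-CoA 5 uM, BHQ-2-YbbR 12.5 uM (final); 50 mM Hepes pH 7.6, 10 mM MgCl2, 0.01% NP-40, 0.01% BSA; read 525/598 nm at 0 and 30 min.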
* = called active by the depositor; ? = inconclusive; . = no result shown; [ ] = dose if it differs, or a comment. Calls follow the shape of the dose curve; as a rule, active = well fitted curve in the direction sought with a large enough effect; inconclusive = small, poorly fitted or top-dose-only effect, or another doubt; inactive = no such curve, though single readings can be large; an effect the other way counts as inactive or inconclusive. Potency is read from the fitted curve at half-maximal effect.

SMILES | JMJD2A Tudor | HP1b chromo inh | G9a block | PLK1 PBD inh | BAZ2B inh | Sfp inh
COC(=O)C1=C(C)N(C)C(=O)NC1c1cc2c(cc1[N+](=O)[O-])OCO2 (stereo unspecified) | -2% | 29% | ? | -19% | 50µM* | 14µM*
Cc1cccc(/N=C2/NC(=O)C(Cc3ccccc3)S2)n1 (stereo unspecified) | -13%[11.4 µM] | 12% | 20% | 30µM* | -12% | 13%
COc1cc(OC)c(NC(=O)c2nn(C)c3c2COc2ccccc2-3)cc1Cl | -9% | 146% | 2.2µM* | . | -9% | .
O=C(CSCc1cccc(Br)c1)N=Nc1c(O)[nH]c2ccccc12 | -18%[57.1 µM] | 1% | 21%[0.0925 µM] | -10% | 50µM* | -9%
CC(=O)N1CCN(CCN=CC2=C(O)CC(c3ccc(Cl)cc3)CC2=O)CC1 (stereo unspecified) | -12% | 50% | 50µM* | -7% | -6% | 6%
O=C(CCS(=O)(=O)c1ccccc1)Nc1nnc(C(F)(F)F)s1 | -26% | -12% | 40µM* | -17% | ? | 4%
Cc1nc2cnc(N3CCNCC3)nc2n(C2CC2)c1=O | . | . | -2%[12.7 µM] | . | . | 11%
Cc1cccc(Cn2c(=O)n(Cc3ccc(C(=O)NC4CCN(Cc5ccccc5)CC4)cc3)c(=O)c3ccccc32)c1 | -4% | 21% | -2%[59 µM] | . | -2% | .
Cc1ccc2nc3c(c(Nc4ccc(O)cc4)c2c1)CCC3 | -22% | 42% | ? | -8% | -13% | -8%
CN(C)S(=O)(=O)c1ccc(C(=O)NCc2ccc3[nH]c4c(c3c2)CCCC4)cc1 | ? | -10% | 45µM* | -1% | ? | 8%
Cn1nc(-c2ccccc2)c2nc3ccccc3nc21 | 56% | 49% | 35%[59 µM] | 21µM* | . | 3%
O=C(COc1ccccc1)Nc1nnc(-c2ccccc2Cl)o1 | 22µM* | 27% | . | -8% | . | .
CN1CC[n+]2cnc3ccccc3c21 | -5% | 16% | 2.5µM* | 0% | -14% | ?
COc1ccccc1CN1CCNC(=O)C1CC(=O)NC1CCCCCC1 (stereo unspecified) | -16% | 34% | 16µM* | -5% | -26% | 10%
COCCCn1c(=O)c2sccc2n2c(CCCC(=O)Nc3cccc(OC)c3)nnc12 | -12% | 27% | -26%[59 µM] | . | -16% | .
CCN(CC)C(=O)CSc1nc2cc3c(cc2c(=O)n1CCCCCC(=O)NCCc1ccc(OC)c(OC)c1)OCO3 | -12% | 23% | 5%[59 µM] | . | -10% | .
CCc1ccc(OCc2n[nH]c(=S)n2C(C)CCCC(C)C)cc1 (stereo unspecified) | -22% | 34% | 8% | 1% | -27% | 28%
Cc1ccc(/C=N/n2c(C3CCCCC3)n[nH]c2=S)s1 | -12% | 4% | 8.9µM* | -19% | -3% | 5%
CCOC(=O)c1c(NC(C)=O)sc2c1CCC(C=O)=C2Sc1ccccc1 | ? | -8% | ? | -22% | ? | 50µM*
Cc1ccccc1NC(=S)NC(NC(=O)COc1ccccc1)C(Cl)(Cl)Cl (stereo unspecified) | -6% | 19% | 8% | -11% | 9% | 12%
COc1ccc(S(=O)(=O)N2CCC(C)CC2)cc1N(C)S(=O)(=O)c1ccccc1 | 1% | 21% | 23% | 5% | -17% | 6%
O=C(NCc1ccco1)c1sc(=S)n2c1[nH]c(=O)c1ccccc12 | 50µM* | ? | 22µM* | 27µM* | ? | 45µM*
COc1ccc(N2CCN(c3ncnc4onc(C)c34)CC2)cc1 | -26% | 14% | ? | . | 5%[57.1 µM] | .
CCC(=O)N1CCc2cc(S(=O)(=O)NC(Cc3ccccc3)C(=O)Nc3cccc(OC)c3)ccc21 (stereo unspecified) | 2% | 24% | 1%[59 µM] | . | . | .
CCC1CCCCN1CCCNC(=O)CC1Oc2ccc(C)cc2NC1=O (stereo unspecified) | -10% | 57% | 32µM* | -21% | 2% | -7%
SMILES | JMJD2A Tudor | HP1b chromo inh | G9a block | PLK1 PBD inh | BAZ2B inh | Sfp inh
C=C1c2ccccc2NC(=O)N1c1ccc(OC)cc1 | -21% | 17% | 20µM* | -15% | 0% | -3%
COCCCN(C(=O)c1cc(-c2ccco2)nc2ccccc12)c1c(N)n(Cc2ccccc2)c(=O)[nH]c1=O | ? | -12% | 45µM* | -19% | ? | .
Cc1ccc(NC(=O)c2oc3ccc(S(=O)(=O)N(C)C4CCCCC4)cc3c2C)c(C)c1 | -11% | 64% | 0%[59 µM] | . | 2% | .
CCOC(=O)N1CCN(C(=O)c2ccc(NC(=O)c3ccc(C)cc3)cc2)CC1 | -11% | 31% | -12% | -6% | -21% | -2%
Cc1cccc(C(=O)OCC(=O)c2ccc(CC(=O)N3CCOCC3)s2)c1C | ? | -12% | 2%[2.33 µM] | -11% | 50µM* | .
CCc1ccc(-n2c(C)n[nH]c2=S)cc1 | 3.5µM* | 8% | -48% | -7% | 1% | -8%
COC(=O)C1=C(c2ccccc2)c2ccccc2S(=O)(=O)N1CC(=O)Nc1ccc(F)c(F)c1 | -32% | -7% | ? | . | -21% | .
COc1ccc(CCNC(=O)CCCn2c(=O)c3cccn3c3ccc(F)cc32)cc1OC | 7% | 39% | 2%[59 µM] | . | -37% | .
CN(CCOc1ccccc1)CC(=O)Nc1cccc(C#N)c1 | 4% | 39% | 19% | 1% | 11% | 6%
CCNC(=O)COC(=O)c1cc(-c2ccc(OC)cc2)nc2ccccc12 | -5% | 43% | 45%[12.7 µM] | -1% | 8% | -6%
CNC(=O)[C@H]1O[C@@H](n2cnc3c(N)ncnc32)[C@H](O)[C@H]1O | . | . | 3.2µM* | . | . | .
Cc1noc(C)c1-c1nc(NCc2cccs2)c2ccccc2n1 | . | . | -46%[0.501 µM] | . | . | 71µM*
COc1ccc(Cl)cc1S(=O)(=O)N1CCN(S(=O)(=O)c2ccc3c(c2)OCCO3)CC1 | -18% | . | . | . | . | .
CCOC(=O)N1Cc2cc3ccccc3nc2C1 | . | . | . | 6% | . | .
COc1ccccc1NC(=O)/C(C#N)=C/c1ccncc1 | 3% | 14% | . | ? | -12% | 7%
CCN(CC)CCCn1c2c(c(SCC(=O)Nc3cc(OC)cc(OC)c3)nc1=O)CCC2 | -9% | 33% | 50µM* | -13% | 2% | .
Cc1cc(C)cc(OCC(=O)N/N=C/c2ccccn2)c1 | ? | 39% | ? | -8% | 79µM* | ?
CC[C@@H]1CC=C[C@H]2[C@H]1C(=O)N(Cc1ccccc1)[C@H]2c1ccc2ccccc2c1 | . | . | 37%[59 µM] | . | -13% | -3%
COc1ccccc1/C=C1\SC(N2CCC(C)CC2)=NC1=O | -26% | 13% | -11% | -15% | -21% | -11%
CN(C)S(=O)(=O)c1ccc(NC(=O)CSc2nnnn2C)cc1 | -14% | 14% | 32µM* | -8% | -17% | ?
Cc1noc(C)c1S(=O)(=O)Nc1ccc(C(=O)Nc2ccc(C(C)C)cc2)cc1 | -26% | -6% | -24%[59 µM] | . | . | .
COC(=O)c1cc(S(=O)(=O)n2nc(C)c(Br)c2C)c(Cl)cc1Cl | 30% | 68% | 72% | -11% | 26% | -4%
COc1cccc(-c2nc(SCc3cc(=O)c4ccc(C)c(C)c4[nH]3)n[nH]2)c1 | 0% | 26%[57 µM] | 4%[59 µM] | . | 5% | .
CCc1ccccc1NC(=S)N1CCN(c2ccccn2)CC1 | -19%[57.1 µM] | 20% | 15%[59 µM] | -10% | -4% | 11%
CCOc1ccc(NC(=O)c2ccc3nc(C(C)C)oc3c2)cc1 | -4% | 28%[57 µM] | 5%[59 µM] | . | -11% | .
Oc1ccc(Nc2nc3ccccc3nc2Nc2ccc(O)cc2)cc1 | ? | ? | 10µM* | -27% | 50µM* | -29%

Bioassay records: PubChem, National Center for Advancing Translational Sciences (NCATS)
